# Experimental data from PubChem BioAssay (NCATS).
# Records with an inconclusive call do not appear. Active and inactive are the calls of the source. Unless noted, calls come from the whole dose curve; as a rule, active = well fitted cell-killing curve with a large enough effect; inconclusive = small, poorly fitted or top-dose-only effect, or effect the other way; inactive = no such curve, though single readings can be large or run the other way.
# Experiments:
# [1] = Quantitative High-Throughput drug screen in 47 multiple myeloma cell lines against the NCATS MIPE library collection: PE2_PLB cell viability assay (AID 1919869); note: nearly all actives have a fitted effect of over 35% in size; note: potency is the fitted concentration of half-maximal effect
# Method in brief: (§1)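 Plated at 500 cells per well, myeloma lines received MIPE 4.0 compounds by pin tool. Following 48 h culture at 37 °C, CellTiter-Glo luminescence gave viability relative to DMSO and media-only controls.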
# [2] = Quantitative High-Throughput drug screen in 47 multiple myeloma cell lines against the NCATS MIPE library collection: RPMI8226_ATCC cell viability assay (AID 1919871); note: nearly all actives have a fitted effect of over 30% in size; note: potency is the fitted concentration of half-maximal effect
# Method in brief: as §1
# [3] = Quantitative High-Throughput drug screen in 47 multiple myeloma cell lines against the NCATS MIPE library collection: KMS11_JCRBsus cell viability assay (AID 1919873); note: nearly all actives have a fitted effect of over 50% in size; note: potency is the fitted concentration of half-maximal effect
# Method in brief: as §1
# [4] = Quantitative High-Throughput drug screen in 47 multiple myeloma cell lines against the NCATS MIPE library collection: KMS28BM_JCRB cell viability assay (AID 1919874); note: nearly all actives have a fitted effect of over 35% in size; note: potency is the fitted concentration of half-maximal effect
# Method in brief: as §1
# [5] = qHTS drug screen for cell cycle checkpoint inhibitors in PARPi-resistant BRCA-mutant ovarian cancer cell lines. (AID 1963452; calls by dose curve); settings: PEO1/OlaR viability, CellTiter-Glo luminescence, 96 h, stronger effect = lower value
# Method in brief: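 PEO1, PEO4 and PEO1/OlaR ovarian cancer cells, 600 per well, exposed 96 h at 37C to a dilution series. Viability read by CellTiter-Glo luminescence, normalized to DMSO and empty wells; activity summarized as Z-AUC.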
# [6] = Quantitative High-Throughput drug screen in 47 multiple myeloma cell lines against the NCATS MIPE library collection: OPM2_DSMZ cell viability assay (AID 1919872); note: nearly all actives have a fitted effect of over 30% in size; note: potency is the fitted concentration of half-maximal effect
# Method in brief: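 Luminescent ATP measurement with CellTiter-Glo gives viability, scaled between DMSO-only wells (100%) and media-only wells (0%). Cells, 500 per well, faced library compounds for 48 hours at 37C.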
# [7] = Quantitative High-Throughput drug screen in 47 multiple myeloma cell lines against the NCATS MIPE library collection: PCM6_Riken cell viability assay (AID 1919870); note: potency is the fitted concentration of half-maximal effect; nearly all actives have a fitted effect of over 30% in size
# Method in brief: as §1
# [8] = qHTS for identification of novel therapeutic agents for treatment of microphthalmiaassociated transcription factor (MiT) renal cell carcinoma (RCC) (AID 1963991); settings: CellTiter-Glo, 48 h, stronger effect = lower value
# Method in brief: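 Curves over 11 concentrations were fitted to CellTiter-Glo luminescence, scaled between empty wells (0%) and DMSO (100%) viability. Cells were UOK109, UOK124 and UOK145 TFE3-fusion RCC lines at 500/well, exposed 48 hours at 37 C.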
# [9] = measured here: PEO1 parental Z-AUC
# [10] = TFE3-RCC UOK109 viability, measured here: UOK109 Z-AUC
# [11] = TFE3-RCC viability, measured here: UOK124 Z-AUC
# [12] = TFE3-RCC viability, measured here: UOK145 Z-AUC
smiles,measurement,setting,value
COc1cc2c(cc1-c1c(C)noc1C)ncc1[nH]c(=O)n([C@H](C)c3ccccn3)c12,Potency,[1],14.8 µM (active)
same,Potency,[2],7.43 µM (active)
same,Potency,[3],0.264 µM (active)
same,Potency,[4],0.332 µM (active)
same,Z-AUC,[5],-1.31 (inactive)
same,Z-AUC,[5]; [9],-1.04
same,Z-AUC,[5]; measured here: PEO4 Z-AUC,-1.54
COC(=O)Nc1ccc(-c2nc(N3CCOCC3)c3cnn(C4CCN(Cc5cccnc5)CC4)c3n2)cc1,Potency,[1],0.0469 µM (active)
same,Potency,[2],0.0118 µM (active)
same,Potency,[6],0.296 µM (active)
same,Potency,[3],0.0296 µM (active)
same,Potency,[4],0.418 µM (active)
same,Z-AUC,[5],-0.964 (inactive)
same,Z-AUC,[5]; [9],-0.853
same,Z-AUC,[5]; measured here: PEO4 Z-AUC,-0.944
CC(=O)Nc1sc2c(c1-c1nc3ccccc3s1)CNC2,Potency,[1],20.9 µM (active)
same,Potency,[7],14.8 µM (active)
same,Potency,[2],14.8 µM (active)
same,Potency,[4],14.8 µM (active)
CC(=O)OCCN1C(=O)c2c(C)nc3ccc(S(=O)(=O)N4CCOCC4)cc3c2C1=O,Potency,[1],inactive
same,Potency,[2],inactive
same,Potency,[6],inactive
same,Potency,[3],inactive
same,Potency,[4],inactive
same,Z-AUC,[5],1.23 (inactive)
same,Z-AUC,[5]; [9],1.34
same,Z-AUC,[5]; measured here: PEO4 Z-AUC,1.26
COCCOc1ccc2c(c1)ncn2-c1ccc2cccc(N3CCC(N)CC3)c2n1,Potency,[1],0.372 µM (active)
same,Potency,[7],1.05 µM (active)
same,Potency,[2],26.4 µM (active)
same,Potency,[4],16.6 µM (active)
same,Z-AUC,[5],0.074 (inactive)
same,Z-AUC,[5]; [9],0.935
same,Z-AUC,[5]; measured here: PEO4 Z-AUC,0.806
COc1ccc(CC2c3cc(OC)c(OC)cc3CC[N+]2(C)CCC(=O)OCCCCCOC(=O)CC[N+]2(C)CCc3cc(OC)c(OC)cc3C2Cc2ccc(OC)c(OC)c2)cc1OC (stereo not given),viability (% of control),[1],81% [at 5.15 µM] (inactive)
same,viability (% of DMSO),[6],116% [at 5.15 µM] (inactive)
same,viability (% of control),[3],114% [at 5.15 µM] (inactive)
same,"viability, % of control",[4],110% [at 5.15 µM] (inactive)
same,Z-AUC,[5],0.349 (inactive)
same,Z-AUC,[5]; [9],0.569
same,Z-AUC,[5]; measured here: PEO4 Z-AUC,0.213
same,z-score,[8]; [10],1.41
same,z-score,[8]; [11],1.48
same,z-score,[8]; [12],1.15
Cc1cn2c(-c3cn[nH]c3)cnc2c(Nc2ccc(C(=O)N3CCNCC3)cc2F)n1,Potency,[1],20.9 µM (active)
same,Potency,[7],18.7 µM (active)
same,Potency,[6],23.5 µM (active)
same,Potency,[3],8.33 µM (active)
same,Potency,[4],8.33 µM (active)
NC(=O)c1c(OCc2c(F)cc(Br)cc2F)nsc1NC(=O)NCCCCN1CCCC1,Potency,[1],23.5 µM (active)
same,Potency,[7],10.5 µM (active)
same,Potency,[2],23.5 µM (active)
same,Z-AUC,[5],0.49 (inactive)
same,Z-AUC,[5]; [9],0.803
same,Z-AUC,[5]; measured here: PEO4 Z-AUC,0.754
O=C(O)CCCc1c[nH]c2ccccc12,Potency,[1],inactive
same,Potency,[6],inactive
same,Potency,[4],inactive
same,Z-AUC,[5],0.341 (inactive)
same,Z-AUC,[5]; [9],0.661
same,Z-AUC,[5]; measured here: PEO4 Z-AUC,0.6
same,z-score,[8]; [10],0.907
same,z-score,[8]; [11],0.701
same,z-score,[8]; [12],0.654
c1cc(-c2cnn3cc(-c4ccc(OCCN5CCCCC5)cc4)cnc23)ccn1,Potency,[1],3.32 µM (active)
same,Potency,[7],1.87 µM (active)
same,Potency,[2],16.6 µM (active)
same,Z-AUC,[5],0.293 (inactive)
same,Z-AUC,[5]; [9],0.413
same,Z-AUC,[5]; measured here: PEO4 Z-AUC,0.377
